# Reference: PubChem BioAssay (NCATS)
# Inconclusive results are not listed. Calls of active or inactive are those of the source. Calls come from the whole dose curve; as a rule, active = well fitted cell-killing curve with a large enough effect; inconclusive = small, poorly fitted or top-dose-only effect, or effect the other way; inactive = flat fitted curve, though single readings scatter.
# Test system: Tov112D
# Experiment: Primary qHTS to identify gynecologic anti-cancer compounds using libraries of approved drugs and bioactive compounds (AID 1345084); note: nearly all actives have a fitted effect of over 55% in size
# Conditions: Gynecologic cancer cell panel viability, ATPlite luminescence, 48 h; series mostly up to 57.5 µM; activity change, negative = cytotoxicity: at the top concentration
# Outline: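 Cytotoxicity screen measuring ATP content by luciferase luminescence. Each compound is applied at five concentrations for 48 h at 37 C with 5% CO2.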
# % is set by controls: 0 for no effect and ±100 for the full control effect.
row,SMILES,"activity change, negative = cytotoxicity"
1,COc1ccc2c3c1O[C@H]1C[C@@H](O)C=C[C@@]31CCN(C)C2,5.27% (inactive)
2,O=C(OCc1cccc(O)c1O[C@@H]1O[C@H](CO)[C@@H](O)[C@H](O)[C@H]1O)C1(O)C(=O)C2C=CC1C1C=CC(=O)C(O)(C(=O)OCc3cccc(O)c3O[C@@H]3O[C@H](CO)[C@@H](O)[C@H](O)[C@H]3O)C21 (some centres not stated),2.56% [at 11.6 µM] (inactive)
3,NC(=O)[C@H]1CCCCc2c1[nH]c1ccc(Cl)cc21,15.1% [at 25.3 µM] (inactive)
4,CCOC(=O)Nc1nc2ccccc2[nH]1,-6.48% (inactive)
5,CC1CCCC2OC2C(=O)c2c(O)cc(O)cc2CC(=O)O1 (configuration not stated),2.88% (inactive)
6,Cc1c(N2C(=O)c3ccc(C(=O)O)cc3C2=O)c(=O)n(-c2ccccc2)n1C,12.1% (inactive)
7,C[C@@H]1CC[C@]2(C(=O)O)CC[C@]3(C(=O)O)C(=CCC4[C@@]5(C)CC[C@H](O[C@@H]6O[C@@H](C)[C@H](O[C@@H]7O[C@H](CO)[C@@H](O)[C@H](O)[C@H]7O)[C@@H](O)[C@H]6O)C(C)(C)C5CC[C@]43C)C2[C@H]1C (some centres not stated),9.25% [at 25.3 µM] (inactive)
8,COC1C2=C(COC2=O)C2(C)CCCC(C)(CO)C2C1OC(=O)c1ccccc1 (configuration not stated),-0.435% [at 25.3 µM] (inactive)
9,O=C(O[C@@H]1O[C@H](CO)[C@@H](O)[C@H](O)[C@H]1O)c1c(O)cc(O)cc1/C=C/c1ccccc1,10% [at 25.3 µM] (inactive)
10,C=C1CC/C=C(/CO)C(=O)C[C@@H]2[C@@H]1CC2(C)C,8.92% (inactive)
11,CC1CCC2C(C)(C)C(O)CCC2(C)C12Cc1c(O)cc3c(c1O2)C(N)=NC3 (configuration not stated),2.38% [at 38.5 µM] (inactive)
12,COc1cc(C(=O)OC[C@H]2O[C@H](O[C@@]3(CO)O[C@@H](CO)[C@H](O)[C@H]3O)[C@H](O)[C@@H](O)[C@@H]2O)ccc1O,4.99% [at 25.3 µM] (inactive)
